Screening data from PubChem.
Most compounds without a hit are left out; they make up all but 11% or so of the library.
HEK cytotox: HEK 293 cell cytotoxicity | HEK 293 viability, ATP luminescence (CellTiter-Glo), 48-72 h | Potency, µM (highest dose often 115 µM), most hits filed as inhibitors | 6.6% of 94,000 active | AID 1345083; note: nearly all actives have a fitted effect of over 60% in size
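HEK 293 cells seeded at 250 cells/well were exposed to compound for 48 or 72 hr at 37 degree Celsius. Viability taken as ATP content by CellTiter-Glo luminescence.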
NIH3T3 tox: NIH 3T3 cell cytotoxicity; 4.3% of 94,000 active; AID 1345082; NIH 3T3 viability, CellTiter-Glo ATP luminescence, 48-72 h; Potency, µM (top dose mostly 96.7 µM), actives largely listed as inhibitors; note: nearly all actives have a fitted effect of over 55% in size
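Cytotoxicity is measured as loss of cellular ATP: NIH 3T3 cells (400/well) are exposed to compound for 48 or 72 hr at 37 °C, then CellTiter-Glo luminescence is imaged after 10 min at room temperature.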
hNpr1 antagonist: blocks ANP-stimulated signaling of human Npr1 receptor; HEK293 hNpr1 GloSensor cGMP, ANP-stimulated luminescence; Potency, µM (series often up to 46.3 µM), actives largely listed as inhibitors; 1.6% of 76,000 active; calls by dose curve; note: nearly all actives have a fitted effect of over 60% in size
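Compound pre-incubated 30 min at room temperature on GloSensor-loaded HEK293 cells stably carrying hNpr1 and the pGS-40F cGMP biosensor. Stimulation uses hNppA at 0.1 nM final; luminescence is taken at baseline and 20 min post-agonist.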
FLuc inh: Photinus pyralis luciferase inhibition. P08659. purified P. pyralis luciferase, luminescence, biochemical. Potency, µM (top dose mostly 115 µM), hits mostly inhibitors. 2.5% of 76,000 active. AID 1347043; note: nearly all actives have a fitted effect of over 65% in size
Target sequence (P08659 whole entry, looked up): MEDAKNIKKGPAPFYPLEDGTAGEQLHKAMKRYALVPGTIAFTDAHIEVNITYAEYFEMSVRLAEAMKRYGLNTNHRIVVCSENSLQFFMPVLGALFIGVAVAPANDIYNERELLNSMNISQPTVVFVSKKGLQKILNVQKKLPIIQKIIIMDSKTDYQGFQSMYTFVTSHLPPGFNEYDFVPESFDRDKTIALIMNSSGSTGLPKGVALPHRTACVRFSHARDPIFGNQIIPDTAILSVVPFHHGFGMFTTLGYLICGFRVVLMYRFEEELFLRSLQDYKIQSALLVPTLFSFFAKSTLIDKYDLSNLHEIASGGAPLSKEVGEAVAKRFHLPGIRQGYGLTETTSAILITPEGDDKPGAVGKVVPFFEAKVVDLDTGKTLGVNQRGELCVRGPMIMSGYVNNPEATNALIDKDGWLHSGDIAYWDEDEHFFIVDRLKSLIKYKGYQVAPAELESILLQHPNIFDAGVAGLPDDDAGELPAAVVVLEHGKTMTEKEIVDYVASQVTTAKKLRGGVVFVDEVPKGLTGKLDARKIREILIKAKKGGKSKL
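Inhibitors were tested against purified firefly luciferase in a biochemical, low-substrate format (both substrates at 10uM) and luminescence measured with a CCD imager.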
Of the large screens only hits and unclear results are named; the others gave an inactive call. Unless noted, calls come from the whole dose curve; as a rule, active = well fitted curve in the direction sought with a large enough effect; inconclusive = small, poorly fitted or top-dose-only effect, or another doubt; inactive = no such curve, though single readings can be large; an effect the other way counts as inactive or inconclusive.

CCCN1CCN(C(=O)c2c(C)oc3c2CN(Cc2cccc(F)c2)CC3)CC1	none
O=C1NCc2ccccc2CC12CCCN2Cc1c(F)cccc1Cl (stereo not drawn)	none (no result: hNpr1 antagonist, FLuc inh)
Cc1cc(Cl)ccc1-n1nc(C)c([C@@H]2C=C[C@@H](NC(=O)c3ccc(N(C)C)cc3)C2)c1C	HEK cytotox inconclusive, NIH3T3 tox inconclusive, hNpr1 antagonist inconclusive, FLuc inh 18µM
CCN1c2cc(C(=O)Nc3cccc(C(F)(F)F)c3)ccc2C(=O)N2CCCC21 (stereo not drawn)	HEK cytotox inconclusive, NIH3T3 tox 35µM
CCCOC1CCCN(C(=O)c2ccc3nc(-c4ccc(F)cc4)cn3c2)C1 (stereo not drawn)	HEK cytotox 25µM
CC(=O)NCc1nnc2n1C(C(=O)NCc1cccc(C(F)(F)F)c1)CC2 (stereo not drawn)	none (no result: hNpr1 antagonist, FLuc inh)
CC(C)C[C@@H]1N[C@H](C(=O)NC2CCCC2)Cc2cn(Cc3nccn3C)c3cccc1c23	HEK cytotox 40µM, NIH3T3 tox 89µM
O=S(=O)(c1cccc2nsnc12)N1CCCC(c2nc(CCOCC3CC3)no2)C1 (stereo not drawn)	none (no result: hNpr1 antagonist, FLuc inh)
CC1=C[C@@H](CNC(=O)c2cnccn2)[C@H](C(C)C)C[C@H]1Cc1nc2ccc(C)cc2[nH]1	HEK cytotox 32µM, NIH3T3 tox inconclusive, hNpr1 antagonist inconclusive
CCC(C)(C)C(=O)N1CCC2(CC1)CC(N(Cc1ccc(F)cc1)C1CC1)CCO2 (stereo not drawn)	HEK cytotox 44.7µM, NIH3T3 tox inconclusive
O=C(NCc1ccccc1)c1cnc2n1CCN(Cc1cccs1)CC2	HEK cytotox inconclusive, NIH3T3 tox 31.6µM
O=C1NCCCCCCN(C(=O)CC2CCCCC2)[C@H]2CCCC[C@@H]12	HEK cytotox inconclusive
Cc1cc(C)c(CNC(=O)c2nc(-c3ccc(CO)cc3)cc3c2ccn3C(C)C)c(=O)[nH]1	HEK cytotox 79µM, NIH3T3 tox inconclusive
COc1ccccc1-c1cccc(C(=O)N2CCN(C(=O)c3ccc(C)cc3)CC2)c1	HEK cytotox 39.8µM, NIH3T3 tox inconclusive (no result: hNpr1 antagonist, FLuc inh)
CC(C)(Oc1nn(Cc2cccc(Cl)c2)c2ccccc12)C(=O)NC1CC1	HEK cytotox inconclusive, NIH3T3 tox inconclusive
Cn1nccc1-c1ccc2ncn(-c3ccc(F)cc3F)c(=O)c2n1	HEK cytotox 63µM, NIH3T3 tox inconclusive
O=[S+]([O-])(NC1CCN(Cc2ccc(-c3ccsc3)cc2)C1)c1cccs1 (stereo not drawn)	HEK cytotox 40µM, NIH3T3 tox 35µM (no result: hNpr1 antagonist, FLuc inh)
CCOC(=O)C1(Cc2ccccc2)CCCN(C(=O)c2ccccc2SC)C1 (stereo not drawn)	HEK cytotox 45µM, NIH3T3 tox inconclusive, FLuc inh inconclusive
COC(=O)CNC(=O)c1cn2cc(-c3ccccc3)sc2n1	NIH3T3 tox inconclusive (no result: hNpr1 antagonist, FLuc inh)
CN1c2cc(C(=O)Nc3ccc(C#N)cc3)ccc2C(=O)N2CCCCC21 (stereo not drawn)	HEK cytotox inconclusive, NIH3T3 tox 35µM
N#Cc1cccc(-c2c(C(=O)NC3CCCCC3)nc3sccn23)c1	none (no result: hNpr1 antagonist, FLuc inh)
c1cnc2nc(-c3c[nH]c4ncccc34)[nH]c2c1	HEK cytotox inconclusive, NIH3T3 tox inconclusive, FLuc inh 89µM
O=C(c1nc2cccnc2n(C2CC2)c1=O)N1CCN(C(=O)C2CC2)CC1	none (no result: hNpr1 antagonist, FLuc inh)
Cn1nccc1C(=O)N1CCC2(CC1)OC(=O)N(Cc1ccccc1)C2(C)c1cccnc1 (stereo not drawn)	NIH3T3 tox 28.2µM
CC(C)NC(=O)C1CCc2nnc(C3CCN(C(=O)c4ccc(Cl)cc4Cl)CC3)n21 (stereo not drawn)	none (no result: hNpr1 antagonist, FLuc inh)
Cc1ccccc1-c1cc2c(ccn2C)c(C(=O)NCCc2cnc[nH]2)n1	HEK cytotox inconclusive, NIH3T3 tox inconclusive
C=CCN1C[C@H]2COc3cc(OC)ccc3[C@H]2N(C(=O)c2ccc(C)cc2)CCC1=O	NIH3T3 tox inconclusive (no result: hNpr1 antagonist, FLuc inh)
CSc1ccc(NC(=O)C2CCN(C(=O)c3nnn4c3COC(c3ccc(C)cc3)C4)CC2)cc1 (stereo not drawn)	FLuc inh inconclusive
COc1cccc(-c2cccc(CN3CCCC3C(=O)NCc3cccc(F)c3)c2)c1 (stereo not drawn)	HEK cytotox inconclusive, NIH3T3 tox 35µM (no result: hNpr1 antagonist, FLuc inh)
CC1Oc2ccc(NC(=O)c3ccccc3)cc2CN(Cc2ccc(Cl)cc2)C1=O (stereo not drawn)	HEK cytotox 8.91µM, NIH3T3 tox inconclusive
CCCC1CN(Cc2cccc(F)c2)C(=O)c2ccc(C)nc2O1 (stereo not drawn)	HEK cytotox 50µM, NIH3T3 tox inconclusive (no result: hNpr1 antagonist, FLuc inh)
CCOc1ccc(CN2C[C@@H]3C(=O)N(CCc4ccccc4)C(=O)[C@@H]3C2)cc1OC	HEK cytotox inconclusive
Fc1ccc(-c2nnc3ccc(N4CCN(c5ccccn5)CC4)nn23)nc1	NIH3T3 tox inconclusive
Cc1ccc(-c2noc([C@@H]3Cc4nc[nH]c4CN3Cc3ccccc3)n2)cc1	HEK cytotox 100µM, NIH3T3 tox 79µM, FLuc inh inconclusive
CCOc1ccccc1NC(=O)Cn1c(N(C)Cc2ccccc2)nc(C)cc1=O	HEK cytotox 35µM, NIH3T3 tox inconclusive
COc1ccccc1-c1csc(CN2CC(C)(NC(=O)C3CC3)C2)n1	HEK cytotox inconclusive
O[C@@H]1C[C@@H](c2nc(Cc3ccc(F)cc3Cl)no2)N(Cc2ccc(OC(F)(F)F)cc2)C1	HEK cytotox 40µM, NIH3T3 tox inconclusive
Cc1ncccc1C(=O)N1CCC(Oc2cnc3c(ccn3-c3cncnc3)c2)CC1	NIH3T3 tox 71µM
CC(C)Cn1ccc2c(NC(=O)C[C@H]3NC(=O)c4ccccc4NC3=O)cccc21	HEK cytotox inconclusive, NIH3T3 tox 28.2µM
Cc1cc(C)n(CC(=O)N2CCC(Cc3ccc(CN4CCN(C)CC4)cc3)CC2)n1	HEK cytotox inconclusive (no result: hNpr1 antagonist, FLuc inh)
Cc1ccc2cc(CCC(=O)N3CCOCC3)c(=O)[nH]c2c1	FLuc inh 32µM
CC(C)NC(=O)N1C[C@@H](F)[C@@H](OCc2nc3ccccc3o2)C1	none
O=C(c1ccc(F)cc1)N1CCC(C(=O)N2CCC(N3Cc4ccccc4C3=O)CC2)CC1	NIH3T3 tox inconclusive (no result: hNpr1 antagonist, FLuc inh)
C#CCNC(=O)[C@@H]1Cc2cn(Cc3c(C)noc3C)c3cccc(c23)[C@H](CC(C)C)N1	HEK cytotox 39.8µM, NIH3T3 tox 50.1µM
CC(=O)NCC1CN(S(=O)(=O)c2cccnc2)CC12CCCCC2 (stereo not drawn)	none (no result: hNpr1 antagonist, FLuc inh)
COc1ccc(N2CCN(C(=O)c3ccc4c(c3)N(C)C3CCCCN3C4=O)CC2)cc1 (stereo not drawn)	HEK cytotox inconclusive
O=C1OC[C@@H]2CCNCc3ccccc3N12	none
CNC(=O)c1cc(C)nc2onc(C3CCCN(C(=O)c4ccc(F)cc4)C3)c12 (stereo not drawn)	none (no result: hNpr1 antagonist, FLuc inh)
Cn1ncc2c(C(=O)N3CCN(Cc4ccccc4)CC3)cc(-c3ccc(Cl)cc3Cl)nc21	HEK cytotox 40µM, NIH3T3 tox inconclusive (no result: hNpr1 antagonist, FLuc inh)
Cc1noc(C)c1CN1C[C@H]2[C@H](C1)[S+](=O)([O-])C(C)(C)C(=O)N2Cc1ccccc1F	NIH3T3 tox inconclusive
COc1cccc(N2C(=O)NC(=NC3CCCCC3)C23CCCN(Cc2ccc(F)cc2)C3)c1 (stereo not drawn)	HEK cytotox inconclusive, NIH3T3 tox 40µM (no result: hNpr1 antagonist, FLuc inh)
N#Cc1ccc(CNC(=O)[C@@H]2Cc3nc[nH]c3CN2Cc2ccc(C(F)(F)F)cc2)cc1	none
CN1C(=O)CO[C@H](c2ccc(NC(=O)c3cccc(C#N)c3)cc2)[C@H]1CO	none
Fc1ccc(-c2noc([C@@H]3Cc4nc[nH]c4CN3CCCc3ccccc3)n2)cc1Cl	HEK cytotox inconclusive, NIH3T3 tox inconclusive, FLuc inh inconclusive
